According to ChEMBL document CHEMBL1961873, “Compounds: GSK PKIS; Assays: Nanosyn kinase panel” (2012):
“And” between values parts separate entries of the source, which are not always exact repeats. Identical values can stand only once.

Experiments:
[1] = target: Ribosomal protein S6 kinase alpha-6 (Homo sapiens) (UniProt Q9UK32); conditions: at 1 µM;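 note: each value is a mean inhibition of RSK4 from a GSK PKIS panel screen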
[2] = target: T1, Serine/threonine-protein kinase Sgk1 (Homo sapiens) (UniProt O00141); conditions: at 0.1 µM
T1 sequence (whole entry): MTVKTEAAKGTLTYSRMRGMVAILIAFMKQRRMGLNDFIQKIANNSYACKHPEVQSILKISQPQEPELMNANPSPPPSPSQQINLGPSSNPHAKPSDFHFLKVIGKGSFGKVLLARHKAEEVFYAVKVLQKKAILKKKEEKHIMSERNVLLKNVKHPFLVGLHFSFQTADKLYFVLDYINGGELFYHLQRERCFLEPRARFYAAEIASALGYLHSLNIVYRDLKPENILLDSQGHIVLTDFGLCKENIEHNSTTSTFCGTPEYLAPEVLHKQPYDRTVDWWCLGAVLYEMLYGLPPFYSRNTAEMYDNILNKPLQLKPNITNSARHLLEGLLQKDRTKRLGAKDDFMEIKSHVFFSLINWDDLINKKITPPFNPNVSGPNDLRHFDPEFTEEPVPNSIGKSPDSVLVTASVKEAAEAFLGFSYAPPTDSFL

[3] = target: T1, Serine/threonine-protein kinase Sgk1 (Homo sapiens); conditions: at 1 µM
[4] = target: T2, Serine/threonine-protein kinase Sgk2 (Homo sapiens) (UniProt Q9HBY8); conditions: at 0.1 µM
T2 sequence (whole entry): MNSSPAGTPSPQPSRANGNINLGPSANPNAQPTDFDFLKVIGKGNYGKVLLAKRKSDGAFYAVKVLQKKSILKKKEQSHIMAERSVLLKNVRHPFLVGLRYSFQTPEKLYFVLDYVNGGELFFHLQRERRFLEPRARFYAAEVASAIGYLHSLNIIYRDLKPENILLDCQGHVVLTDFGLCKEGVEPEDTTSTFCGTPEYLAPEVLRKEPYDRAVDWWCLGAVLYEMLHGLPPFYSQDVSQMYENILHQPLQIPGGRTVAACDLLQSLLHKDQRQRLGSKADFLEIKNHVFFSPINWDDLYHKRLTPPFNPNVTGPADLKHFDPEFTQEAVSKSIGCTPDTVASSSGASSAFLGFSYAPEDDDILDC

[5] = target: T2, Serine/threonine-protein kinase Sgk2 (Homo sapiens); conditions: at 1 µM
[6] = target: T3, Serine/threonine-protein kinase Sgk3 (Homo sapiens) (UniProt Q96BR1); conditions: at 0.1 µM
T3 sequence (whole entry): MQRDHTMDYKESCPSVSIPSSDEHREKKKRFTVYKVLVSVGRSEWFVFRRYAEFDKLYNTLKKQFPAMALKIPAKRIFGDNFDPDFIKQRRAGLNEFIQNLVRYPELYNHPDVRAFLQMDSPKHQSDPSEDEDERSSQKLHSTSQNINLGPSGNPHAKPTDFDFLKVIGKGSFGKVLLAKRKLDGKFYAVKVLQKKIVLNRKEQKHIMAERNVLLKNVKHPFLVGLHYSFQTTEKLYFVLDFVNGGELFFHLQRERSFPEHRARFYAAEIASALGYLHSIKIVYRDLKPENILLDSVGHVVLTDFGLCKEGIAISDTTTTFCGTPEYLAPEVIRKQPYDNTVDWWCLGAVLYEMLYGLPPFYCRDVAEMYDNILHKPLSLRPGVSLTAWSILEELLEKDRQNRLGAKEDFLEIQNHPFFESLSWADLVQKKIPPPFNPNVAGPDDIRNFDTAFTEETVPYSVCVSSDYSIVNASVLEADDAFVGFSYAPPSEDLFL

[7] = target: T3, Serine/threonine-protein kinase Sgk3 (Homo sapiens); conditions: at 1 µM
[8] = target: 5'-AMP-activated protein kinase catalytic subunit alpha-1 (Homo sapiens) (UniProt Q13131); conditions: at 0.1 µM
[9] = target: 5'-AMP-activated protein kinase catalytic subunit alpha-1 (Homo sapiens) (UniProt Q13131); conditions: at 1 µM
[10] = target: 5'-AMP-activated protein kinase catalytic subunit alpha-2 (Homo sapiens) (UniProt P54646); conditions: at 0.1 µM
[11] = target: 5'-AMP-activated protein kinase catalytic subunit alpha-2 (Homo sapiens) (UniProt P54646); conditions: at 1 µM
[12] = target: T4, NUAK family SNF1-like kinase 1 (Homo sapiens) (UniProt O60285); conditions: at 0.1 µM
T4 sequence (whole entry): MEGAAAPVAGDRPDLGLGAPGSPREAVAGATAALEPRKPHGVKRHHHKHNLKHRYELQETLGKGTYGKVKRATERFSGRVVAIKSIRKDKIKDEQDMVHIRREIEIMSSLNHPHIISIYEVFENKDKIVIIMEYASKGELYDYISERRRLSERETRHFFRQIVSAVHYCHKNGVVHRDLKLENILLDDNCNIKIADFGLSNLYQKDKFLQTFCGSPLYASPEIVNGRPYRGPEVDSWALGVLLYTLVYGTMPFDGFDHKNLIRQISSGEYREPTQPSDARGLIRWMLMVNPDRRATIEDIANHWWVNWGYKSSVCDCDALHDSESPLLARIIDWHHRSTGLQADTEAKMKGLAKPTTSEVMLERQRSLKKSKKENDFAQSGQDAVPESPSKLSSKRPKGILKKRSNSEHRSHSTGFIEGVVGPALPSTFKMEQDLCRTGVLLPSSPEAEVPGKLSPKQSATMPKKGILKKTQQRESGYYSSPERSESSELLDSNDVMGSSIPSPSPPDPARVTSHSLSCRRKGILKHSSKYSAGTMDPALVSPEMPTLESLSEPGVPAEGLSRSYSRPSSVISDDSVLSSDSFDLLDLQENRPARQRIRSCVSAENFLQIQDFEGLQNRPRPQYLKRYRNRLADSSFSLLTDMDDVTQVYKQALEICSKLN

[13] = target: T4, NUAK family SNF1-like kinase 1 (Homo sapiens); conditions: at 1 µM
[14] = target: T5, Serine/threonine-protein kinase BRSK1 (Homo sapiens) (UniProt Q8TDC3); conditions: at 0.1 µM
T5 sequence (whole entry): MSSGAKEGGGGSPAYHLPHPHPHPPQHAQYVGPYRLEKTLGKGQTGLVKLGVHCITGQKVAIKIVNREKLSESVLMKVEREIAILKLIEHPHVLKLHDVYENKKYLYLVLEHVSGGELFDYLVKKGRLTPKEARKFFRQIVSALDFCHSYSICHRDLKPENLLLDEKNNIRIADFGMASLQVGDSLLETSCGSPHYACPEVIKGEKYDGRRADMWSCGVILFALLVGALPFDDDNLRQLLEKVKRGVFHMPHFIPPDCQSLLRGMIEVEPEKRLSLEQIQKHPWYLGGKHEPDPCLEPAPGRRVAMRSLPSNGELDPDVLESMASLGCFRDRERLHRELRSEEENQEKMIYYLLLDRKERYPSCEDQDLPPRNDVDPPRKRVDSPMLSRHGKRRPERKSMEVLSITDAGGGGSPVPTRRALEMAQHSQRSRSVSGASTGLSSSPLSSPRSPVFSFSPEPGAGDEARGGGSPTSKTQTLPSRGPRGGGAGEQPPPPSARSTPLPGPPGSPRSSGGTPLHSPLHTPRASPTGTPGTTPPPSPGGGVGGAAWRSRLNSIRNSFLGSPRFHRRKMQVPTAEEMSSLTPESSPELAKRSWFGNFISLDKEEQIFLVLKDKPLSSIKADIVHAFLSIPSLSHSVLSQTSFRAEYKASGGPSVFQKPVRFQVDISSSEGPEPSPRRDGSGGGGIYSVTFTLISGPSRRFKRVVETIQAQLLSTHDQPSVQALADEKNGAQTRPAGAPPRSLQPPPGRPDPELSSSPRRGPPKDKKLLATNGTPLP

[15] = target: T5, Serine/threonine-protein kinase BRSK1 (Homo sapiens); conditions: at 1 µM
[16] = target: T6, Serine/threonine-protein kinase BRSK2 (Homo sapiens) (UniProt Q8IWQ3); conditions: at 0.1 µM
T6 sequence (whole entry): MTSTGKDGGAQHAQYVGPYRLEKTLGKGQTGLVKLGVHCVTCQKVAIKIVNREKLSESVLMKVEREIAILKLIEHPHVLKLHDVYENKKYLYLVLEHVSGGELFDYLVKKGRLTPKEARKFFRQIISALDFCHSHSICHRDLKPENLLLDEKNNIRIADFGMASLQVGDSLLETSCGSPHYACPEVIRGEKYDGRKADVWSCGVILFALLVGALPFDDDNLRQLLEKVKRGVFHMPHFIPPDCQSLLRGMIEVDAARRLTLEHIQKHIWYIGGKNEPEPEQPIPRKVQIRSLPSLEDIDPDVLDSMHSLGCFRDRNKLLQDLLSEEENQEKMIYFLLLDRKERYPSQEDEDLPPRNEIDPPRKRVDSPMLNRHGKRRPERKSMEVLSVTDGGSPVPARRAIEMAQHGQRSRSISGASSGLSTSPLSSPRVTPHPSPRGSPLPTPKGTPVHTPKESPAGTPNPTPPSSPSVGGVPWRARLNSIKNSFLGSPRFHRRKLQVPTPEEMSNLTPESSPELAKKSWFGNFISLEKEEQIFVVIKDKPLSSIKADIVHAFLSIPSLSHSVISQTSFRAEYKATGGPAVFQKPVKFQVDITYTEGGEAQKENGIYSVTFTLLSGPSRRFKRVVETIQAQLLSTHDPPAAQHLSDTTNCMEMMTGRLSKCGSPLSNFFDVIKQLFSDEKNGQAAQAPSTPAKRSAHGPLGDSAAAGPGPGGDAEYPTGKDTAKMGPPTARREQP

[17] = target: T6, Serine/threonine-protein kinase BRSK2 (Homo sapiens); conditions: at 1 µM
[18] = target: Calcium/calmodulin-dependent protein kinase type 1D (Homo sapiens) (UniProt Q8IU85); conditions: at 0.1 µM
[19] = target: Calcium/calmodulin-dependent protein kinase type 1D (Homo sapiens) (UniProt Q8IU85); conditions: at 1 µM
[20] = target: Calcium/calmodulin-dependent protein kinase type II subunit alpha (Homo sapiens) (UniProt Q9UQM7); conditions: at 0.1 µM;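 note: reported values are averages (mean inhibition of CAMK2A)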
Calcium/calmodulin-dependent protein kinase type II subunit alpha (Homo sapiens), sequence (Q9UQM7 whole entry): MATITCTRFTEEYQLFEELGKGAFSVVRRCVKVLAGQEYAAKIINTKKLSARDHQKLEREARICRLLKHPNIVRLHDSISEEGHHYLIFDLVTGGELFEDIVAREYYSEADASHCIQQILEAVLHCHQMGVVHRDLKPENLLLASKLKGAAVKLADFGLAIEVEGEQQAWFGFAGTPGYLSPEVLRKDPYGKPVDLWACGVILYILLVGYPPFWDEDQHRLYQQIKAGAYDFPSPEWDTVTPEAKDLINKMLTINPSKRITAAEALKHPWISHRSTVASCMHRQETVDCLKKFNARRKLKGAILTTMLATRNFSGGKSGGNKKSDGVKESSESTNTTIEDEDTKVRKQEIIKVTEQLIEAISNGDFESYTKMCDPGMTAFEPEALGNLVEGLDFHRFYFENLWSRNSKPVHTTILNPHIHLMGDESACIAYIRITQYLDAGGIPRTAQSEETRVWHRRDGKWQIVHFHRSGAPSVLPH

5'-AMP-activated protein kinase catalytic subunit alpha-2 (Homo sapiens), sequence (P54646 whole entry, looked up): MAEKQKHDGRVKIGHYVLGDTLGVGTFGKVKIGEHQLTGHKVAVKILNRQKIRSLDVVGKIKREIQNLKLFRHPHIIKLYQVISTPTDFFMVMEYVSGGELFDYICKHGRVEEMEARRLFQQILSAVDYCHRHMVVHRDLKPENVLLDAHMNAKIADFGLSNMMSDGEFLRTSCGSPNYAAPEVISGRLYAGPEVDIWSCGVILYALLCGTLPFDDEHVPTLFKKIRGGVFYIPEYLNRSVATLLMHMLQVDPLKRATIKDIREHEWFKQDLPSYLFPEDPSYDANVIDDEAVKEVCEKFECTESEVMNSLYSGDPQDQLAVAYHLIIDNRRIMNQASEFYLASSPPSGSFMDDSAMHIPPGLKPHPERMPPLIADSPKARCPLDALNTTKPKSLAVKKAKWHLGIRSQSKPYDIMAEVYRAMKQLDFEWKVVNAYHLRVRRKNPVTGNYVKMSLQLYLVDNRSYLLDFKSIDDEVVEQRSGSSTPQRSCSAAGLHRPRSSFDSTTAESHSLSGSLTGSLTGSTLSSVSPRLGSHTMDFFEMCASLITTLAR
Calcium/calmodulin-dependent protein kinase type 1D (Homo sapiens), sequence (Q8IU85 whole entry, looked up): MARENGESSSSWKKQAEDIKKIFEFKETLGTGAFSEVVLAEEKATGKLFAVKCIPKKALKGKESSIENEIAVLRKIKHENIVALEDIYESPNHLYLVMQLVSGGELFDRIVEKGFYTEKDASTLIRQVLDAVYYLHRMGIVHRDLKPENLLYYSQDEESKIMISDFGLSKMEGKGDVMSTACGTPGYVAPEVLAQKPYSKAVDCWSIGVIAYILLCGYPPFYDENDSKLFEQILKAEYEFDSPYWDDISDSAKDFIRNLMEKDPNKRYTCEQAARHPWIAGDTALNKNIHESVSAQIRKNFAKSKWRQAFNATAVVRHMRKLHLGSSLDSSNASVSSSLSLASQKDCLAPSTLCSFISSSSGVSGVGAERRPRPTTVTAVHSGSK
Ribosomal protein S6 kinase alpha-6 (Homo sapiens), sequence (Q9UK32 whole entry): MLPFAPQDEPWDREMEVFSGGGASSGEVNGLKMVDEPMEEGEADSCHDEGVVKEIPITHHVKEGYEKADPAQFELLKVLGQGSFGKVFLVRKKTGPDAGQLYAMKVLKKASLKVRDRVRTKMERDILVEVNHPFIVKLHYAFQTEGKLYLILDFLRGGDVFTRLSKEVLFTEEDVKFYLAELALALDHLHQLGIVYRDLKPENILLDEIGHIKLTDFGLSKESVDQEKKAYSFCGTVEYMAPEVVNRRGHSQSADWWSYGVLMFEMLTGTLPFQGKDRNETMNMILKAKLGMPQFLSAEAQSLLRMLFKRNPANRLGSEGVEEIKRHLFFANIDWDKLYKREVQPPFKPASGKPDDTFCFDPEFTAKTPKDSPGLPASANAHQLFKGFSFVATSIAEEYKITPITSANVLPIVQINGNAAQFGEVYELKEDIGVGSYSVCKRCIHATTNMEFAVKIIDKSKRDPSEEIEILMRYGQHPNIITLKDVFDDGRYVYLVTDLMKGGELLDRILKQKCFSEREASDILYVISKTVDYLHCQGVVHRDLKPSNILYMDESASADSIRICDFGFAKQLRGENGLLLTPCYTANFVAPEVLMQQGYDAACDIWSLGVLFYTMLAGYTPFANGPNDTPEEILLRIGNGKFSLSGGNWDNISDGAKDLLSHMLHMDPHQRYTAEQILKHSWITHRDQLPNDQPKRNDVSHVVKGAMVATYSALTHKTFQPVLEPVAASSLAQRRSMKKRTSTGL
5'-AMP-activated protein kinase catalytic subunit alpha-1 (Homo sapiens), sequence (Q13131 whole entry, looked up): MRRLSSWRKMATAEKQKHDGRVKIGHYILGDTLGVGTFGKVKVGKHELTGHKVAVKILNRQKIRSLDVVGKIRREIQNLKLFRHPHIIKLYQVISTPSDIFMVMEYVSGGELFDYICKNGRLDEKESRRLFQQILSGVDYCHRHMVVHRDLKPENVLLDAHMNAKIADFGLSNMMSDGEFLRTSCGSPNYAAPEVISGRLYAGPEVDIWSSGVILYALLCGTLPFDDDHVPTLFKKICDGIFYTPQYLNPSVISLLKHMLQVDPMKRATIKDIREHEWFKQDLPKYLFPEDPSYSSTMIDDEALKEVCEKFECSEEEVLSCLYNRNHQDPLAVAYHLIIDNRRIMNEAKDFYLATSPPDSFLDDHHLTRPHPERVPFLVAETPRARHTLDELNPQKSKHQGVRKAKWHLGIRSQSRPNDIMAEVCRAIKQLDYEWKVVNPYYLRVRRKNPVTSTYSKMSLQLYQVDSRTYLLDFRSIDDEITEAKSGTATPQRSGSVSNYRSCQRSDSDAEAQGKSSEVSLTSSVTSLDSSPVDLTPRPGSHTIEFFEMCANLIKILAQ

CCCNc1cccc(-n2ncc3c(N/N=C/c4ccncc4)ncnc32)c1
inhibition [1]: 3.54%
inhibition [2]: 2.34%
inhibition [3]: 13.6%
inhibition [4]: 2.41%
inhibition [5]: 10.9%
inhibition [6]: 3.53%
inhibition [7]: 5.07%
inhibition [8]: 1.8%
inhibition [9]: 3.53%
inhibition [10]: -1.29%
inhibition [11]: 2.07%
inhibition [12]: 5.36%
inhibition [13]: 36.3%
inhibition [14]: 2.58%
inhibition [15]: 24.7%
inhibition [16]: 4.13%
inhibition [17]: 29%
inhibition [18]: 0.76%
inhibition [19]: 1.66%
inhibition [20]: 1.4%

N#Cc1cccc(Nc2ncc(-c3ccccc3)o2)c1
inhibition [1]: -0.13%
inhibition [2]: 2.75%
inhibition [3]: 7.53%
inhibition [4]: 1.9%
inhibition [5]: -1.67%
inhibition [6]: 2.18%
inhibition [7]: 5.3%
inhibition [8]: 1.1%
inhibition [9]: 1.53%
inhibition [10]: -0.83%
inhibition [11]: 1.61%
inhibition [12]: 0.75%
inhibition [13]: 7.37%
inhibition [14]: -1.88%
inhibition [15]: 1.82%
inhibition [16]: 0.65%
inhibition [17]: 5%
inhibition [18]: -1.6%
inhibition [19]: -1.52%
inhibition [20]: 1.87%

CS(=O)(=O)CCNCc1ccoc1-c1ccc2ncnc(Nc3ccc(OCc4ccccc4)cc3)c2c1
inhibition [1]: -0.72%
inhibition [2]: 2.02%
inhibition [3]: 1.39%
inhibition [4]: 2.28%
inhibition [5]: -3.3%
inhibition [6]: 5.61%
inhibition [7]: 1.1%
inhibition [8]: -0.71%
inhibition [9]: -0.55%
inhibition [10]: 0.46%
inhibition [11]: 1.14%
inhibition [12]: 2.3%
inhibition [13]: 2.12%
inhibition [14]: -0.34%
inhibition [15]: -0.87%
inhibition [16]: 0.28%
inhibition [17]: 1.27%
inhibition [18]: -0.18%
inhibition [19]: -0.02%
inhibition [20]: -0.63%

NS(=O)(=O)c1ccc(N/N=C2\C(=O)Nc3cccc(CCc4ccncc4)c32)cc1
inhibition [1]: 7.42%
inhibition [2]: 1.76%
inhibition [3]: 1.65%
inhibition [4]: 3.09%
inhibition [5]: -0.79%
inhibition [6]: -1.13%
inhibition [7]: -0.92%
inhibition [8]: 4.83%
inhibition [9]: 8.26%
inhibition [10]: 3.2%
inhibition [11]: 11.6%
inhibition [12]: 47.4%
inhibition [13]: 62.5%
inhibition [14]: 1.52%
inhibition [15]: 7.67%
inhibition [16]: 3.33%
inhibition [17]: 15.8%
inhibition [18]: 0.4%
inhibition [19]: 1.14%
inhibition [20]: -1.5%

Nc1ncnc2occ(-c3ccc(NC(=O)Nc4cc(C(F)(F)F)ccc4F)cc3)c12
inhibition [1]: 9.97% and 5.9%
inhibition [2]: 1.7% and 0.49%
inhibition [3]: 3.4% and 1.19%
inhibition [4]: -0.51% and 1.78%
inhibition [5]: 2.34% and 2.65%
inhibition [6]: 1.18% and 0.24%
inhibition [7]: 1.67% and -1.01%
inhibition [8]: 2.02% and -1.41%
inhibition [9]: 1.94% and -0.8%
inhibition [10]: -0.22% and 3.36%
inhibition [11]: 0.27% and -2.18%
inhibition [12]: 5.01% and 0.14%
inhibition [13]: 6.07% and 1.77%
inhibition [14]: 1.75% and -1.05%
inhibition [15]: 9.34% and -0.75%
inhibition [16]: 2.02% and -1.66%
inhibition [17]: 6.92% and 0.75%
inhibition [18]: 1.85% and -1.45%
inhibition [19]: 4.86% and 2.86%
inhibition [20]: 2.82% and -3.6%

COc1ccc(Nc2ncc(-c3ccccc3)o2)cc1OC
inhibition [1]: 3.67%
inhibition [2]: 1.25%
inhibition [3]: 9.75%
inhibition [4]: 1.33%
inhibition [5]: -0.37%
inhibition [6]: 0.7%
inhibition [7]: -1.61%
inhibition [8]: 0.83%
inhibition [9]: 5.29%
inhibition [10]: -0.43%
inhibition [11]: 14.5%
inhibition [12]: 18.2%
inhibition [13]: 61.5%
inhibition [14]: 1.32%
inhibition [15]: 11.5%
inhibition [16]: 0.9%
inhibition [17]: 12.8%
inhibition [18]: 0.37%
inhibition [19]: 1.51%
inhibition [20]: 1.79%

O=C1Nc2ccccc2/C1=C1\CCc2cc(O)ccc21
inhibition [1]: 37.6%
inhibition [2]: 6.47%
inhibition [3]: 19.2%
inhibition [4]: 2.24%
inhibition [5]: 10.2%
inhibition [6]: 2.61%
inhibition [7]: 5.81%
inhibition [8]: 5.27%
inhibition [9]: 13.4%
inhibition [10]: 5.22%
inhibition [11]: 14.3%
inhibition [12]: 16.2%
inhibition [13]: 60.8%
inhibition [14]: 3.95%
inhibition [15]: 16.9%
inhibition [16]: 5.82%
inhibition [17]: 20.1%
inhibition [18]: 1.02%
inhibition [19]: 3.43%
inhibition [20]: 3.85%
